Laboratory results as given in PubChem BioAssay AID651803 (National Center for Advancing Translational Sciences (NCATS), 2012).
The whole screen tested about 1,200 compounds, of which fewer than 10 were called active. The call rests on the fitted dose curve; in most records, active means well fitted curve in the direction sought with a large enough effect; inconclusive means small, poorly fitted or top-dose-only effect, or another doubt; inactive means no such curve, though single readings can be large or run the other way. The list is a sample of the results.

target: Transcriptional regulator ERG (Homo sapiens) (UniProt P11308); test: qHTS for Small Molecule Inhibitors of the ERG Ets/DNA interaction: TR assay against cherry picks; conditions: ERG Ets domain-DNA fluorescence polarization, Texas red probe; series mostly up to 154 µM
From the text: The Ets family of proteins is a family of ~30 conserved transcription factors defined by the presence of an ~85 amino acid domain referred to as the Ets domain, which mediates sequence-specific DNA binding to a core DNA element GGAA/T.The Ets family member ERG has been linked to several neoplasms. […] More extensive studies of the effects of over-expression of ERG in prostate cells have recently been carried out and have shown that over-expression of ERG results in increased invasion. […] We will carry out a high throughout screen to identify inhibitors of the interaction between ERG and DNA using a fluorescence polarization (FP) assay with a His-tagged ERG Ets domain and fluorescently-labeled DNA probes to develop small molecule inhibitors of this interaction as probes to test this hypothesis and lay the groundwork for the development of targeted therapies against ERG. This is the confirmation against the cherry picks in theprimary screening assay. NIH Molecular Libraries Probe Production Network [MLPCN] NIH Chemical Genomics Center [NCGC] Grant: NS066464 PI Name: John Bushweller, University of Virgina
1.5 ul of protein solution (1 uM ERG domain in 300mM KCl, 50mM Tris-HCl, 1mM EDTA, 1mM DTT, pH 7.5); 20 nl Control plate and compound library plate; 1.5 ul mixture of 5 nM Fluorescein-DNA and 100nM Texas-615-DNA solution in same buffer as above solution; measure fluorescence polarization sequentially for fluorescein (Excitation = 480 nm, Emission = 535s, 535p nm) and Texas red (Excitation = 555 nm, Emission = 632s, 632p nm).

Chain of Transcriptional regulator ERG (Homo sapiens) (P11308 whole entry, looked up, the tested form may be a part): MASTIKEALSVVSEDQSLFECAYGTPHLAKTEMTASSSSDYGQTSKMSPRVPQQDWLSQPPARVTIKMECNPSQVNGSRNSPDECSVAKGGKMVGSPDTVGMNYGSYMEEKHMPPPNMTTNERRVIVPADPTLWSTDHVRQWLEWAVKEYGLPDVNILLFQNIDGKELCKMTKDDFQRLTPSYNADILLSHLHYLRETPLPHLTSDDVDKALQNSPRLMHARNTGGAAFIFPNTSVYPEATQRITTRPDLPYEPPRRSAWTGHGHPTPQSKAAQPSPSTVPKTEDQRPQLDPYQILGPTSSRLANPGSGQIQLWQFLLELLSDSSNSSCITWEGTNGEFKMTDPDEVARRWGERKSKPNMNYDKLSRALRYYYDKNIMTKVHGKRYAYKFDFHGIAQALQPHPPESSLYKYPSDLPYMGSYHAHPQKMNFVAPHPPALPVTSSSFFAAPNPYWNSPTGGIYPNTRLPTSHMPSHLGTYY

outcome, inactive:
Nc1c(C(=O)O)cnn1-c1ccccc1
OC(Cn1cnnc1)c1ccccc1 (configuration not stated)
COc1ccccc1NS(=O)(=O)c1cc(C(=O)N2CCCC2)ccc1C
COc1ccc(-c2nc3n(n2)C(c2ccccc2OC)C(C(=O)Nc2cccnc2)=C(C)N3)cc1 (configuration not stated)
COc1ccc2c(CCNC(=O)/C=C/c3ccc(OC)c(OC)c3)c[nH]c2c1
O=C(/C=C/c1ccc([N+](=O)[O-])cc1)NCc1ccco1
CC1(C)C2CCC1(CS(=O)(=O)N1CCC(C(N)=O)CC1)C(=O)C2 (configuration not stated)
CC(C)CNC(=O)CCc1nc(-c2ccccc2)no1
COc1ccc(N/C=C(\C(C)=O)c2ccc(OC)c(OC)c2)cc1OC
O=C(CNC(=S)N(CCCN1CCOCC1)Cc1cccs1)NC1CCCCC1
O=C(COc1ccc(F)cc1)Nc1nnc(-c2ccncc2)s1
COc1ccc(CCCC(=O)Nc2cc(C)ccc2OC)cc1
CCOC(=O)C1CCCN(C(=O)c2nn(-c3ccc(C)cc3)c(=O)n(C)c2=O)C1 (configuration not stated)
O=[N+]([O-])c1ccc(S(=O)(=O)N/N=C/c2ccsc2)cc1
O=C(Nc1ccc(N2CCOCC2)cc1)c1ccc2nc(-c3ccco3)c(-c3ccco3)nc2c1
CCn1c(=O)cc(OCC(=O)Nc2ccccc2C#N)c2ccccc21
CCOC(=O)C(=O)c1c(-c2ccccc2)nc2ccccn12
O=C(NCC(=O)N(c1ccccc1)C(C(=O)NC1CCCCC1)c1cccnc1)c1ccco1 (configuration not stated)
C[C@H](CO)N1C[C@H](C)[C@@H](CN(C)CC2CC2)Oc2c(NC(=O)C3CC3)cccc2C1=O
CCOc1ccccc1C1CC(c2ccc(Br)cc2)Nc2nc(N)nn21 (configuration not stated)
COc1ccc(/C=C/C(=O)Nc2c(C(=O)O)[nH]c3ccccc23)cc1OC
COc1ccc(-c2noc(Cn3c(=O)c4ccccc4n(CC(=O)Nc4cccc(C(F)(F)F)c4)c3=O)n2)cc1
COCCNC(=O)CSc1nc2ccccc2c(=O)n1-c1cccc(OC)c1
CCCCSc1cc(=O)n(-c2ccccc2)nc1C(=O)OCC
COc1c2c(c(CCC(=O)O)c3c1C=CC(C)(C)O3)OC(C)(C)C=C2
CC1Cc2ccccc2N1CC(=O)Nc1ccc2c(c1)OCO2 (configuration not stated)
CCC(C)NCCCOc1ccc(C)cc1OC (configuration not stated)
CCc1ccc(S(=O)(=O)NC2CC(C)(C)NC(C)(C)C2)cc1
Cc1cc2nc(-c3ccc[nH]c3=O)n(Cc3ccccc3F)c2cc1C
COc1ccc(OCCN2CCN(C(=O)c3ccc(OC(F)F)c(OC)c3)CC2)cc1
COc1ccc(C(=O)N(C)Cc2ccc(C)o2)cc1OC1CCN(C(C)C)CC1
COC(=O)C(CSCc1ccccc1)NC(=O)CSc1nc(N)cc(=O)[nH]1 (configuration not stated)
COc1ccc2cc(CO)c(Cl)nc2c1
Cc1cccc(-c2cnn(-c3cccc([N+](=O)[O-])c3)c2N)c1
CC(=O)Nc1ccc(SCC(=O)N(C)C2CCS(=O)(=O)C2)cc1 (configuration not stated)
CC(C)=CCOc1ccc2ccc(=O)oc2c1
CCOC(=O)COc1ccc(/C=C2/C(=O)NN(c3ccc(F)cc3)C2=O)cc1OC
Cc1ccc(-c2nnn(CC(=O)N(c3ccccc3)C(C(=O)NCC3CCCO3)c3ccc(F)cc3)n2)o1 (configuration not stated)
Cc1ccc(CNC(=O)COc2ccc(S(=O)(=O)N3CCCC3)cc2)cc1
O=C(OCCOCCN=C1NS(=O)(=O)c2ccccc21)c1ccccc1Br
CC(=O)Nc1ccc(NC(=O)Cn2c(=O)n(-c3ccccc3)c(=O)c3oc4ccccc4c32)cc1
COc1ccc(C(=O)n2nc(C)c(Br)c2C)cc1OC
N#Cc1c(C(F)(F)F)cc(-c2cccs2)nc1SCC(=O)Nc1cccc(Br)c1
N#CCCN(C(=S)NC(=O)C1CCCCC1)c1ccccc1F
Cc1ccc2c(COC(=O)c3ccccc3Br)cc(=O)oc2c1
COc1ccc(NC(=O)NCc2ccccn2)c(OC)c1
O=C(c1ccccc1)c1ccc[nH]1
Cc1ccc([N+](=O)[O-])c2c1C(N1CC(C)OC(C)C1)C(C)(C)O2 (configuration not stated)
COc1ccccc1NC(=O)Cn1c(=O)n(CCC(=O)NCC2CCCO2)c(=O)c2cc(OC)c(OC)cc21 (configuration not stated)
Clc1ccc(-c2csc(N/N=C/c3ccco3)n2)cc1
CCOC(=O)CC1COCCN1Cc1cn[nH]c1-c1cc(OC)c(OC)c(OC)c1 (configuration not stated)
COc1cc(C(=O)Nc2ccc(Cl)c([N+](=O)[O-])c2)cc(OC)c1OC
COc1cccc2c1C(=N)c1c(O)c3c(c(O)c1C2=O)CC(O)(C(C)=O)CC3OC1CC(N)C(O)C(C)O1 (configuration not stated)
O=C(NCc1cccc(Cl)c1)c1ccncc1
Cc1cccc(C)c1NC(=O)C1(N2C(=O)CC2c2ccccc2)CCCCC1 (configuration not stated)
CC1(C)CC2CC(C)(CN2C(=O)c2ccc([N+](=O)[O-])cc2)C1 (configuration not stated)
CN(C)c1nc(N)nc(Cn2nnc(-c3ccc(C(F)(F)F)cc3)n2)n1
CC(NC(=O)c1cn(C)c2ccc(S(=O)(=O)N3CCCC3)cc2c1=O)c1ccccc1 (configuration not stated)
Cc1[nH]c(=O)[nH]c(=O)c1/C=N/NC(=O)[C@H](C)N
CCOC(=O)N1CCC(NC(=O)CSCc2nc(-c3ccc(OCC)cc3)oc2C)CC1
CC(C)(O)CN(CCCNC(=S)Nc1ccccc1)C(=S)Nc1ccccc1
S=c1[nH]nc(CSCCOc2ccccc2)o1
Cn1c(CO)cnc1SCc1ccc(F)cc1
COc1ccc(CNC(=O)c2cccnc2SC)cc1OC
Cc1cc(C)c2c(N)c(C(=O)c3ccc(Cl)cc3)sc2n1
CCC1Oc2ccccc2N(CC(=O)NC2CC2)C1=O (configuration not stated)
Oc1c(Cl)cc(Oc2cc(Cl)c(O)c(CN3CCOCC3)c2)cc1CN1CCOCC1
COc1ccc(S(=O)(=O)NCCNC(=O)N2CCOCC2)cc1
O=C(CCNC(=O)c1ccccc1Cl)NCCCSc1ccccc1
Cn1c(CNC(=O)c2cccs2)n[nH]c1=S
CCCCC1=NN(C(=O)c2ccco2)C(O)(C(F)(F)F)C1 (configuration not stated)
CCC(=O)N1CCN(c2nc3ccc(Br)cc3s2)CC1
